# PubChem BioAssay (EPA / NIEHS)
# Records with an inconclusive call do not appear. Active and inactive are the calls of the source. How the source made its calls: active means hit-call score of the fitted dose curve at least 0.9, where 1 is the maximum; inconclusive means response in the unintended direction; inactive means score below 0.9.
# Experiments:
# [1] = target: rat Mineralocorticoid Receptor (MR), Nr3c2 (gene 25672) (UniProt P22199); assay: NVS_NR_rMR: NovaScreen (NVS) Nuclear Receptor Binding Assay for rat Mineralocorticoid Receptor (MR) (AID 2283355)
# Outline: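 Cell-free radioligand binding to mineralocorticoid receptor from adrenalectomized rat brain supernatant, scintillation counting after 24 h. Primary screen in duplicate at 25 uM; actives retested in concentration series. Loss of specific binding versus DMSO.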
# [2] = target: human Dopamine Transporter (DAT), SLC6A3 (gene 6531) (UniProt Q01959); assay: NVS_TR_hDAT: NovaScreen (NVS) Transporter Assay for human Dopamine Transporter (DAT) (AID 2283374);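 further: activity means loss of bound radioligand signal relative to DMSO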
# Outline: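 Cell-free radioligand displacement binding at human DAT, 1 h after dosing, with filtration and scintillation counting. Primary screen in duplicate at 25 uM, actives then in concentration series. Loss of bound signal versus DMSO scored.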
# [3] = target: human Peroxisome Proliferator-activated Receptor alpha (PPARa), PPARA (gene 5465) (UniProt Q07869); assay: NVS_NR_hPPARa: NovaScreen (NVS) Nuclear Receptor Binding Assay for human Peroxisome Proliferator-activated Receptor alpha (PPARa) (AID 2283359);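 further: activity means loss of TR-FRET signal versus DMSO baseline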
# Outline: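 Cell-free TR-FRET binding assay with extracted PPARα protein, read 1 h after dosing. Primary screen in duplicate at 25 uM, with actives retested in concentration series. Loss of signal versus DMSO.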
# PGR (gene 5241) = PGR (gene 5241) (UniProt P06401); assay: NVS_NR_hPR: NovaScreen (NVS) Nuclear Receptor Binding Assay for human Progestron Receptor (PR) (AID 2283360);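 further: active means loss of bound radioligand signal versus DMSO baseline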
# Outline: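 T47D lysate; tritiated or iodinated radioligand; scintillation count at 18 h. DMSO = negative control/baseline. Primary: 25 uM, duplicate. Secondary: concentration series for actives.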
# [4] = target: Peroxisome proliferator-activated receptor gamma (Homo sapiens) (UniProt P37231); assay: NVS_NR_hPPARg: NovaScreen (NVS) Nuclear Receptor Binding Assay for human Peroxisome Proliferator-activated Receptor gamma (PPARg) (AID 2283370)
# Outline: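 Cell-free binding to extracted PPARg protein, read by fluorescence polarization 2 h after dosing; loss of signal relative to DMSO baseline marks displacement. Primary screen in duplicate at 25 uM, actives retested in concentration series.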
# [5] = target: human Thyroid Receptor Alpha (TRa), THRA (gene 7067) (UniProt P10827); assay: NVS_NR_hTRa_Antagonist: NovaScreen (NVS) Nuclear Receptor Binding Assay for human Thyroid Receptor Alpha Antagonism (TRa) (AID 2283362);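 further: activity is loss of signal relative to DMSO baseline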
# Outline: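 Cell-free binding assay on extracted receptor protein, read 1 h after chemical dosing by AlphaLISA chemiluminescence; loss of signal relative to DMSO baseline marks antagonism. Primary screen ran in duplicate at 25 uM, with concentration series for actives.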
# [6] = target: Androgen Receptor/SRC-1 Co-activator, AR (gene 367) (UniProt P10275); assay: OT_AR_ARSRC1_0960: Odyssey Thera (OT) 16-hour HEK293T Protein-Complementation Assay for Androgen Receptor/SRC-1 Co-activator (AID 2283353);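 further: actives raise the signal above DMSO so potency reflects increased AR and SRC-1 complex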
# Outline: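 Split-Venus PCA, AR/SRC-1 fusions, stable HEK293T; 16 h compound exposure; imaged at 488 and 635 nm; N/C ratio (488 nm channel), min 400 cells/image; positive-direction fit, DMSO baseline.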
# [7] = target: Androgen Receptor/SRC-1 Co-activator, AR (gene 367) (UniProt P10275); assay: OT_AR_ARSRC1_0480: Odyssey Thera (OT) 8-hour HEK293T Protein-Complementation Assay for Androgen Receptor/SRC-1 Co-activator (AID 2283354);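 further: hits raise the complementation signal above DMSO so AC50 marks enhancers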
# Outline: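 HEK293T cells stably expressing AR and SRC-1 fused to Venus YFP fragments, imaged 8 h after dosing. Complementation fluorescence scored as nuclear/cytoplasmic ratio at 488 nm in at least 400 cells per image; gain fitted versus DMSO.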
# [8] = target: Retinoic acid receptor alpha (Homo sapiens) (UniProt P10276); assay: NVS_NR_hRAR_Antagonist: NovaScreen (NVS) Nuclear Receptor Binding Assay for human Retinoic Acid Alpha Receptor Antagonism (RAR) (AID 2283358)
# Outline: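 Cell-free TR-FRET binding assay with extracted human RARalpha in antagonist mode, read 2 h after dosing. Loss of signal was fitted relative to DMSO; the primary screen used 25 uM in duplicate, with concentration series on follow-up.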
# [9] = target: human Serotonin Transporter (SERT), SLC6A4 (gene 6532) (UniProt P31645); assay: NVS_TR_hSERT: NovaScreen (NVS) Transporter Assay for human Serotonin Transporter (SERT) (AID 2283372)
# Outline: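 Radioligand binding to native SERT in human platelet membranes, read by filter-based scintillation counting 1 h after dosing. Primary screen in duplicate at 25 uM; actives followed up in concentration series; loss of signal versus DMSO baseline.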
# [10] = target: rat Serotonin Transporter (SERT), Slc6a4 (gene 25553) (UniProt P31652); assay: NVS_TR_rSERT: NovaScreen (NVS) Transporter Assay for rat Serotonin Transporter (SERT) (AID 2283375)
# Outline: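 Rat forebrain membranes were incubated with test chemical for 1 hour; radioligand binding to SERT was measured by filter-based scintillation counting. Primary screen ran in duplicate at 25 uM, with actives followed up in concentration series; DMSO served as negative control.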
# [11] = target: T1, Estrogen receptor (Homo sapiens) + Estrogen receptor beta (Homo sapiens) (UniProt P03372+Q92731); assay: OT_ER_ERaERb_0480: Odyssey Thera (OT) 8-hour HEK293T Protein-Complementation Assay for Estrogen Receptor-alpha/-beta Heterodimer (AID 2283352)
# Outline: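 HEK293T cells expressing ER-alpha/ER-beta LBD fusions to complementary reporter fragments were dosed with compound for 8 hours. Heterodimer formation was read as increased nuclear (agonist) or nuclear plus cytoplasmic (antagonist) mean fluorescence intensity versus DMSO vehicle.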
# [12] = target: T1, Estrogen receptor (Homo sapiens) + Estrogen receptor beta (Homo sapiens); assay: OT_ER_ERaERb_1440: Odyssey Thera (OT) 24-hour HEK293T Protein-Complementation Assay for Estrogen Receptor-alpha/-beta Homodimer (AID 2283356);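 further: heteromer of ER alpha and ER beta binding domains; hits raise reporter fluorescence and both agonists and antagonists give an increase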
# Outline: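 HEK293T cells stably expressing a PCA pair of ERα LBD (aa 310-547) and ERβ LBD (aa 263-489) were dosed for 24 h. Fluorescence intensity increase versus DMSO vehicle was fitted as gain-of-signal.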
# [13] = target: Estrogen receptor beta (Homo sapiens) (UniProt Q92731); assay: OT_ER_ERbERb_0480: Odyssey Thera (OT) 8-hour HEK293T Protein-Complementation Assay for Estrogen Receptor-beta/-beta Homodimer (AID 2283357);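 further: active means signal gain over DMSO baseline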
# Outline: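 Fluorescence intensity, nuclear for agonists and nuclear plus cytoplasmic for antagonists, was quantified by laser scanning cytometry versus vehicle after 8 h treatment. The cells were HEK293T stably carrying ER beta LBD fragment-complementation partners.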
# [14] = tested on: guinea pig Dopamine Transporter (DAT), gene 100714898; assay: NVS_TR_gDAT: NovaScreen (NVS) Transporter Assay for guinea pig Dopamine Transporter (DAT) (AID 2283369);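 further: active compounds lower bound radioligand signal relative to DMSO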
# Outline: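 Guinea pig striatal membranes; radioligand displacement measured by filter-based scintillation counting 2 h after dosing. Initial duplicate screen at 25 uM, then concentration-response up to 50 uM for hits; loss of signal versus DMSO baseline.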
# [15] = tested on: rat Norepinephrine Transporter (NET), gene 83511; assay: NVS_TR_rNET: NovaScreen (NVS) Transporter Assay for rat Norepinephrine Transporter (NET) (AID 2283373)
# Outline: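 Rat forebrain membranes; radioligand binding measured by filter-based scintillation counting 1 hour after dosing. Loss of specific binding versus DMSO baseline scored; primary screen in duplicate at 25 uM, actives followed up in concentration series.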
# [16] = target: guinea pig Sigma Receptor, Non-selective Binding, SIGMAR1 (gene 100135589) (UniProt Q60492); assay: NVS_OR_gSIGMA_NonSelective: NovaScreen (NVS) Nuclear Receptor Binding Assay for guinea pig Sigma Receptor, Non-selective Binding (AID 2283367)
# Outline: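 Radioligand displacement on guinea pig brain membranes, read by filter-based scintillation counting 1 h after dosing. Loss of signal versus DMSO; initial duplicate single-point screen at 25 uM, actives followed in concentration series.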
# Estrogen receptor beta (Homo sapiens), sequence (Q92731 whole entry, looked up, the tested form may be a part): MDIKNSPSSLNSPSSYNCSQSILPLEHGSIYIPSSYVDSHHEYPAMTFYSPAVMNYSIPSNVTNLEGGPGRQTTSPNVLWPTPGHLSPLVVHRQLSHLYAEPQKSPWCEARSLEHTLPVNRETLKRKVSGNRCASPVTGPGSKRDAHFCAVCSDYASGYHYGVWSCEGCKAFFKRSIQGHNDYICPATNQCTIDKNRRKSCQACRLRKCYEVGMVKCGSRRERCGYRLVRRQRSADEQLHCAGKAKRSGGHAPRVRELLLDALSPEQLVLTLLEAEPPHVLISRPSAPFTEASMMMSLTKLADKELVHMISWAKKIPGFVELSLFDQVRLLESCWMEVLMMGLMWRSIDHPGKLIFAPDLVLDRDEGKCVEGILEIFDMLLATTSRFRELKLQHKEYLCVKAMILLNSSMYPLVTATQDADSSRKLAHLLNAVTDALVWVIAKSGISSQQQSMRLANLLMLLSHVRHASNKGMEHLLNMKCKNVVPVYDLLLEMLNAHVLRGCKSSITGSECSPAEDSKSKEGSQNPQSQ
# Androgen Receptor/SRC-1 Co-activator, AR (gene 367), sequence (P10275 whole entry, looked up, the tested form may be a part): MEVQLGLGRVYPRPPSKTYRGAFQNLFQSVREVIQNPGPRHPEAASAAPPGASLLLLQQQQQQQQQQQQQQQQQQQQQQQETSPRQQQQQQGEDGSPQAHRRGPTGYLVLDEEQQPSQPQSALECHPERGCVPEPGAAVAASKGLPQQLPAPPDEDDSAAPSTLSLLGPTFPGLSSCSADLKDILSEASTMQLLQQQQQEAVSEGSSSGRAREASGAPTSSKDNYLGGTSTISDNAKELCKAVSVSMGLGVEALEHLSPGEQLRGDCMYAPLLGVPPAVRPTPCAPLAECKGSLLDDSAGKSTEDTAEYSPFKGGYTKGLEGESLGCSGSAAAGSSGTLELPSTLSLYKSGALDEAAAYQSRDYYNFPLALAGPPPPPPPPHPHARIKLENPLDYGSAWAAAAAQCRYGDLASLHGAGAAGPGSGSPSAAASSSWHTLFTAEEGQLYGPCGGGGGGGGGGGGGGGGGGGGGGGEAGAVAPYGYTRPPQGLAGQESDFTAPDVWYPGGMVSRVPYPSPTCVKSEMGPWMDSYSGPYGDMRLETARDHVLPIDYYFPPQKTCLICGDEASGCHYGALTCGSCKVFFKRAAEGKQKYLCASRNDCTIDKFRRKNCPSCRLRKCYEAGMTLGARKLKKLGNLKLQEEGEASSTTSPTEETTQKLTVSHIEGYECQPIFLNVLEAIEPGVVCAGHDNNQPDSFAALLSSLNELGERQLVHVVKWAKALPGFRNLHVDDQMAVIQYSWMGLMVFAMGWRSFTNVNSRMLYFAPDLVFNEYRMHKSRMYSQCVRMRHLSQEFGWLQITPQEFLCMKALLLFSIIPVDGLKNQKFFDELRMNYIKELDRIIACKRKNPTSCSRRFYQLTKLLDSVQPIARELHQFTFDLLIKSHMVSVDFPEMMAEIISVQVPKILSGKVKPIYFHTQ
# human Peroxisome Proliferator-activated Receptor alpha (PPARa), PPARA (gene 5465), sequence (Q07869 whole entry, looked up): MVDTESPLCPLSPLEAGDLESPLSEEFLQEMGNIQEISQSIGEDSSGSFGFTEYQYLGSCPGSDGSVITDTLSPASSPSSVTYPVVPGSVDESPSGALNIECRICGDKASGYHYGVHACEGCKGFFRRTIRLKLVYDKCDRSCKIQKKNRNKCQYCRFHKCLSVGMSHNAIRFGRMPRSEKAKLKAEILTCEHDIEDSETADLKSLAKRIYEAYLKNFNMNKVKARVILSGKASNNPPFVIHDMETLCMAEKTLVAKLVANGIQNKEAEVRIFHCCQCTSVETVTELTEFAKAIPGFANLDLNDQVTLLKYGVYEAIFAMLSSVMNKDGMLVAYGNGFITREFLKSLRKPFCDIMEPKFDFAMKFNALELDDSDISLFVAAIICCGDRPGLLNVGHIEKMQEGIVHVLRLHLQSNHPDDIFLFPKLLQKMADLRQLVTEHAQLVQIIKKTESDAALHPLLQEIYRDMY
# Peroxisome proliferator-activated receptor gamma (Homo sapiens), sequence (P37231 whole entry, looked up): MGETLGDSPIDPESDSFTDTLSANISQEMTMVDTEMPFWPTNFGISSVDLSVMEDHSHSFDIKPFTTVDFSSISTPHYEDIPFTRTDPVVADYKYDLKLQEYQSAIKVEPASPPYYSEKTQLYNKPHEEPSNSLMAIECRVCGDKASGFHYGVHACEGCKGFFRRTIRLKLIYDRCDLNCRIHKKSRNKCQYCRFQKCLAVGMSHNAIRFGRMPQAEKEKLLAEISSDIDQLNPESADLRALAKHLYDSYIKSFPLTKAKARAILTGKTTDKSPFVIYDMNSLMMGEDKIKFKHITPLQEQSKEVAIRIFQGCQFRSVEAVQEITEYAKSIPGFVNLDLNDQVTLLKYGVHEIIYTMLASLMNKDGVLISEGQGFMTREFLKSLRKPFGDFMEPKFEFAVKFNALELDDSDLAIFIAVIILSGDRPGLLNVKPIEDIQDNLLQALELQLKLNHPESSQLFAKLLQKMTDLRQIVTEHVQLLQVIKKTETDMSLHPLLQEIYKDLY
# human Dopamine Transporter (DAT), SLC6A3 (gene 6531), sequence (Q01959 whole entry, looked up): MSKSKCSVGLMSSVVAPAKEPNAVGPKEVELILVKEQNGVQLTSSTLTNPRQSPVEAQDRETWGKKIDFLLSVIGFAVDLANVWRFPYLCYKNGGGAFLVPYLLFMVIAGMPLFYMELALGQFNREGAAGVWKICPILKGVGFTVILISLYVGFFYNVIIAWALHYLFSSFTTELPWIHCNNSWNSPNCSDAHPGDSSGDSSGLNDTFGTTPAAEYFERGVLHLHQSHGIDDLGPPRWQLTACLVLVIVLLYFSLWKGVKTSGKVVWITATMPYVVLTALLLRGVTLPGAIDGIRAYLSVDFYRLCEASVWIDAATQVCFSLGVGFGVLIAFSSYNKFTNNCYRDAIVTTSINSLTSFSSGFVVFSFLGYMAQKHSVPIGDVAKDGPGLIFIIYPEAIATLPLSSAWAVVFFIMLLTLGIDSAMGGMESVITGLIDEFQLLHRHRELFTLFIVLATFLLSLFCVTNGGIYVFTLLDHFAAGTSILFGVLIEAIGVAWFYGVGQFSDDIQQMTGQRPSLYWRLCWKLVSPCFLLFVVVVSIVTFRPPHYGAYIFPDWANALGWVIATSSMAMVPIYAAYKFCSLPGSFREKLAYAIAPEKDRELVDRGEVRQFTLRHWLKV
# T1 sequence (P03372 whole entry, looked up, the tested form may be a part): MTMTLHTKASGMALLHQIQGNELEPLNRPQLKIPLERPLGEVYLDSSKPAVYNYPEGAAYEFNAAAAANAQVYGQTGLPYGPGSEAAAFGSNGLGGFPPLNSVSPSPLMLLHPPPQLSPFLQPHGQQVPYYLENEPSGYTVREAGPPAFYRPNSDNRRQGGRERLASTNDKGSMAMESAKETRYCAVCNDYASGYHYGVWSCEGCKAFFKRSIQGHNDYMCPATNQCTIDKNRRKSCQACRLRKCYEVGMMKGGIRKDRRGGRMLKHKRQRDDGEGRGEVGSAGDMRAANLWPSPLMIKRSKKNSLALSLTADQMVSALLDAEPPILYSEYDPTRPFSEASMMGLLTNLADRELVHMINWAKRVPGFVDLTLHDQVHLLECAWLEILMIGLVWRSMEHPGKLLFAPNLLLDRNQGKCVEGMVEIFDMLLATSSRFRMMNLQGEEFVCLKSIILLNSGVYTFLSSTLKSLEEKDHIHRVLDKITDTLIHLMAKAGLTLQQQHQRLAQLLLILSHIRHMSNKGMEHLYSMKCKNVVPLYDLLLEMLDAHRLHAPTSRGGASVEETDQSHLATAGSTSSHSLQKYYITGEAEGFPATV
# T1 sequence (Q92731 whole entry, looked up, the tested form may be a part): as the sequence (Q92731 whole entry, looked up, the tested form may be a part) above
# human Serotonin Transporter (SERT), SLC6A4 (gene 6532), sequence (P31645 whole entry, looked up): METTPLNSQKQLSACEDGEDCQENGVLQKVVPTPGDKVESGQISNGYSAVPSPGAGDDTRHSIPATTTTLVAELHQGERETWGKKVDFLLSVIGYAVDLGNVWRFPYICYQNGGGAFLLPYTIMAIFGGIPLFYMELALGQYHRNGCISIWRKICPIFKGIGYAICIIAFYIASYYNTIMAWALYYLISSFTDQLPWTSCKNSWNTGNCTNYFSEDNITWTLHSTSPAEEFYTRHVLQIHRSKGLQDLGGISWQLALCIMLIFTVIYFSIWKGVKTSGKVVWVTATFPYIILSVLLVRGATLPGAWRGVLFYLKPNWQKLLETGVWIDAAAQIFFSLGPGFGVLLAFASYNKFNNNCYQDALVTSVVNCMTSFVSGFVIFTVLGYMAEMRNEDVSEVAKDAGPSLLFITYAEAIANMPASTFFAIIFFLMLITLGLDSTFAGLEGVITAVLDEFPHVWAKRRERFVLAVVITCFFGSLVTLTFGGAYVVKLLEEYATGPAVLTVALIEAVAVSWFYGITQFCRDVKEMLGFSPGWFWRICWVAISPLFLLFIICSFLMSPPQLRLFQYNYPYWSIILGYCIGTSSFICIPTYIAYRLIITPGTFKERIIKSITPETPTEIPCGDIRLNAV
# guinea pig Sigma Receptor, Non-selective Binding, SIGMAR1 (gene 100135589), sequence (Q60492 whole entry, looked up): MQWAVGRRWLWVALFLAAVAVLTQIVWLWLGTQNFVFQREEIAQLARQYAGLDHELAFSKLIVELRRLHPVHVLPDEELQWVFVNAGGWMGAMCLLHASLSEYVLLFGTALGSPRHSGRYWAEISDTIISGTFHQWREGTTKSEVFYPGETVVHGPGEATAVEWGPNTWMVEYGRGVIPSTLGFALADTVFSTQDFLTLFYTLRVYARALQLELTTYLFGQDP
smiles,measurement,setting,value
CCCCCCOC(=O)c1ccccc1C(=O)OCCCCCC,outcome,[1],inactive
same,outcome,[2],inactive
Oc1c(Cl)c(Cl)c(Cl)c(Cl)c1Cl,outcome,[3],inactive
same,outcome,PGR (gene 5241),inactive
same,outcome,[4],inactive
O=S(=O)(O)C(F)(F)C(F)(F)C(F)(F)C(F)(F)C(F)(F)C(F)(F)F,outcome,[3],inactive
same,outcome,[5],inactive
same,outcome,[4],inactive
Cc1ccccc1CO[C@@H]1C[C@@]2(C(C)C)CC[C@]1(C)O2,AC50,[6],79.7 µM (active)
same,outcome,[7],inactive
same,outcome,[8],inactive
same,AC50,[9],4.86 µM (active)
same,AC50,[2],11.2 µM (active)
same,AC50,[10],6.62 µM (active)
Nn1cnnc1,outcome,[11],inactive
same,outcome,[12],inactive
same,outcome,[13],inactive
same,outcome,[4],inactive
CCNc1nc(NC(C)C)nc(SC)n1,outcome,[6],inactive
same,outcome,[7],inactive
same,outcome,[13],inactive
CN(C)c1nc(=O)n(C2CCCCC2)c(=O)n1C,outcome,[12],inactive
same,outcome,[13],inactive
c1cc2ccc3cccc4ccc(c1)c2c34,outcome,[6],inactive
same,outcome,[7],inactive
same,outcome,[3],inactive
CCC(C)(c1ccc(O)cc1)c1ccc(O)cc1,outcome,[1],inactive
same,outcome,[3],inactive
same,AC50,PGR (gene 5241),10.2 µM (active)
same,AC50,[14],17.3 µM (active)
same,AC50,[4],5.51 µM (active)
same,outcome,[15],inactive
same,AC50,[2],7.9 µM (active)
CO/C=C(/C(=O)OC)c1ccccc1COc1cccc(C(F)(F)F)n1,outcome,[11],inactive
same,outcome,[12],inactive
same,outcome,[13],inactive
same,outcome,[4],inactive
Cc1ccccc1O,outcome,[11],inactive
same,outcome,[13],inactive
CCCCCCCCCC[N+](C)(C)CCCCCCCCCC,outcome,[11],inactive
same,outcome,[12],inactive
same,AC50,[3],0.861 µM (active)
same,AC50,[16],0.432 µM (active)
same,AC50,[14],25 µM (active)
same,outcome,[4],inactive
same,AC50,[9],13.4 µM (active)
same,AC50,[2],5.73 µM (active)
same,AC50,[10],12.6 µM (active)
Cc1cc(-c2ccc(N)c(C)c2)ccc1N,outcome,[8],inactive
same,AC50,[2],19.5 µM (active)
